Assay outcomes deposited in PubChem BioAssay by several laboratories.
The list is not random: actives were taken first. Their share in the collection is about 3.1%.
HIF-2a inh – blocks HIF-2a reporter activity; 360,000 compounds, 0.72% hits; inhibition, % at 18.8 µM; 786-0 RCC cells HIF-2a reporter, luciferase luminescence, overnight;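 active = inhibition of the luminescence signal of 40% or more relative to plate controls, in a single-dose primary screen at 18.75 µM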
ABHD5-PLIN5 inh – inhibitors of human ABHD5-perilipin-5 interaction; Split G. princeps luciferase complementation, luminescence, 4 h; inhibition, % at 4 µM; 360,000 compounds, 0.78% hits;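 active = inhibition above the mean inhibition across every tested compound plus 3 SD, cut at about 22% in these data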;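 also: 0% = DMSO only wells and the 100% control is not disclosed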
KKLEB tox – reduces viability of KKLEB cystic fibrosis airway cells; KKLEB CF airway cells viability, ATPlite luminescence, overnight; hits give low values; cells stimulated with P. aeruginosa culture filtrate; activity change (cytotoxicity), % at 5 µM; 360,000 compounds, 0.36% hits; AID 602141;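 active = corrected activity change at or below -50% at 5 µM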
CF NFkB block – inhibitors of cystic fibrosis induced NF-kB. KKLEB NF-kB-GFP reporter, PAF-induced, GFP fluorescence overnight. inhibition, % at 5 µM. 360,000 compounds, 0.86% hits. AID 588850;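 active = at least 50% inhibition at 5 µM, scaled per plate between neutral and stimulator controls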;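 also: PAF is a Pseudomonas aeruginosa culture filtrate used as stimulus; plate controls were PAF-stimulated DMSO wells for no effect and unstimulated DMSO wells for full effect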
MITF TRPM1 inh – MITF TRPM1 promoter inhibition in SK-MEL-5 cells. SK-MEL-5 TRPM1 promoter luciferase, 24 h. inhibition, % at 12.5 µM. 330,000 compounds, 0.83% hits;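 active = mean inhibition across replicates of 60% or more, whatever share of single replicates reaches that level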
Peg3 promoter – Peg3 promoter activity inhibition; HeLa PEG-Prom luciferase reporter, luminescence, overnight; 360,000 compounds, 1.7% hits; inhibition, % at 20 µM;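 active = inhibition of at least 50% at 20 µM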
* = called active by the depositor; / = no result shown.

SMILES	HIF-2a inh	ABHD5-PLIN5 inh	KKLEB tox	CF NFkB block	MITF TRPM1 inh	Peg3 promoter
Oc1c(Cl)cc(Cl)cc1/C=N/NC(=S)NC1CC2C=CC1C2 (centres undefined)	-6	-8	-72*	50*	8	29
Cc1ccnc2c1ccc1ccccc12	-5	2	5	0	-12	-24
CN(Cc1ccccc1)C(=O)COC(=O)c1ccccc1SCC(=O)N1CCCC1	-16	3	13	-22	10	-16
CCCc1nc2sc3ccccc3c(=O)c2c(=O)n1Cc1ccc(OC)cc1	-143	-4	6	-1	/	-75
O=C(Cn1ccc2ccccc2c1=O)N1CCN(c2cccc(Cl)c2)CC1	20	22*	0	3	0	17
COC(=O)c1sccc1NC(=O)c1c(F)c(F)c(F)c(F)c1F	37	3	2	-14	/	67*
CCOC(=O)c1cc2ccccc2n1C1CCN(CCc2ccccc2)CC1	4	-6	/	/	/	/
CC1CCc2nc3ccc(S(=O)(=O)N4CCC(C(=O)N5CCCCCC5)CC4)cc3c(C(=O)O)c2C1 (centres undefined)	19	3	10	-9	9	-12
CS(=O)(=O)c1nc([N+](=O)[O-])nn1CCCc1ccccc1	18	21	-44	90*	-1	60*
Cc1ccc(NC(=O)c2ccccc2NS(=O)(=O)c2ccc(Cl)s2)cc1	-74	-6	-48	60*	12	39
O=C(CCNC(=O)c1ccccc1Cl)NCCc1ccc(C(F)(F)F)cc1	4	-2	-2	-18	10	-6
Cc1cc(N2CCN(C)CC2)ccc1NC(=O)c1ccc(-c2ccc(Cl)cc2)o1	41*	6	-12	12	-2	90*
CC(CCC(C)C(C)(C)C)[C@@H]1CC[C@H]2C3C[C@H](OS(O)(=S)=S)[C@H]4C[C@H](OS(O)(=S)=S)[C@@H](OS(O)(=S)=S)C[C@]4(C)[C@H]3CC[C@]12C (some centres undefined) (tested in a mixture with another compound)	1	5	8	30	-21	58*
COc1ccccc1-c1cc(NC(C)=O)c2ncc(-c3cccc(C(C)=O)c3)n2c1	-9	6	1	-9	/	33
CC(=O)OCC(=O)[C@H]1CC[C@H]2[C@@H]3CCC4=CC(=O)CC[C@]4(C)[C@H]3CC[C@]12C	-8	-4	12	14	7	15
CN(C)CCCN(C(=O)c1ccc(C(=O)c2ccccc2)cc1)c1nc2ccc(F)cc2s1	-21	10	-8	25	-9	33
CCOc1cccc(C(=O)Nc2cccc(-c3nnc(-c4ccc(C)cc4)o3)c2)c1	1	-1	-68*	57*	82*	12
COc1cccc(C(=O)NCCCNc2nc3cc(C)cc(C)c3cc2C#N)c1	8	-4	-23	10	/	66*
N#Cc1c(Cl)nsc1NC(=O)c1ccccc1	-122	-1	-39	52*	14	-20
Cc1ccc2c(n1)sc1c(-c3ccc(Br)cc3)c(C#N)c(N)nc12	0	-1	9	-17	14	56*
O=c1[nH]c(C2CCN(S(=O)(=O)c3ccccc3C(F)(F)F)CC2)nc2c1nnn2Cc1ccccc1	14	10	-2	2	7	51*
O=C(NCc1cccnc1)c1ccc(-c2ccc(Cl)cc2)o1	-29	-4	-15	-15	-13	-23
COc1ccccc1-n1c(SCC(=O)N2CCCCC2)nc(O)c(Cc2ccccc2)c1=O	2	-9	10	-21	-5	97*
CC1CCCC=CC2CC(OC(=O)CN(C)C)CC2C(O)C=CC(=O)O1 (centres undefined)	37	2	-41	71*	76*	55*
CN1CCCC(CC2c3ccccc3Sc3ccccc32)C1 (centres undefined)	-8	15	26	28	-8	60*
SMILES	HIF-2a inh	ABHD5-PLIN5 inh	KKLEB tox	CF NFkB block	MITF TRPM1 inh	Peg3 promoter
O=c1[nH]c(Cc2ccccn2)nc2scc(-c3ccccc3Cl)c12	15	-5	-1	-7	-3	8
Cc1ccc(-n2c(-c3ccc(Br)cc3)c[n+]3c2CCc2ccc4cccnc4c2-3)cc1	10	20	-52*	20	98*	64*
COc1ccc(-n2sc3c(c2=S)-c2cc(OC)ccc2NC3(C)C)cc1	41*	-11	-8	9	4	8
Cc1cc(C(=O)N/N=C/c2ccc([N+](=O)[O-])o2)c(C)o1	13	11	-5	-2	83*	-11
Cn1cc(CNCc2cn(C)nc2-c2ccc(C3CCCCC3)cc2)cn1	7	22*	-4	6	1	21
CC(=O)c1cccc(NC(=O)c2cccc3c(-c4cnn(C)c4)coc23)c1	-39	-2	4	-30	/	58*
O=C(OCC(=O)N1CCCC1=O)c1ncc(Cl)c(Cl)c1Cl	-7	10	-13	22	1	-2
CN(C(=O)Cn1cnc2ccccc2c1=O)C1CCS(=O)(=O)C1 (centres undefined)	5	10	-4	14	3	-10
CCc1ccc(-c2nc(CN3CCC(C(=O)N4CCN(c5ccccc5)CC4)CC3)c(C)o2)cc1	-9	7	-21	18	17	88*
O=C1CC(C(=O)Nc2cccc(Cl)c2)n2ncnc2N1 (centres undefined)	8	0	5	-10	4	16
CCSc1ncc(Cl)c(C(=O)Nc2ccc(S(=O)(=O)Nc3onc(C)c3C)cc2)n1	8	10	10	5	1	9
O=C(NCCc1ccccc1)c1ccc2nc(-c3ccco3)c(-c3ccco3)nc2c1	-1	29*	0	-1	-6	15
Cn1c(Oc2ccc(F)cc2)c(C=O)c2ccccc21	22	1	-15	34	18	9
Cc1ccccc1NC(=O)Cc1nc(COC(=O)CSc2ccccc2)cs1	13	4	13	-19	-2	15
COc1ccc(-c2cc(C(F)(F)F)c(C#N)c(SCC(=O)Nc3nc(C)co3)n2)cc1	-13	1	-7	-18	-1	57*
Cc1cccc(NC(=S)N/N=C/c2ccc(Cl)c([N+](=O)[O-])c2)c1	-4	-6	-2	-5	10	62*
CCOc1ccc(NC(=O)c2ccccc2OCC(=O)c2ccc(C)cc2)cc1	4	0	-53*	43	-26	-1
Cc1ccc(C(=O)N2CCN(c3ccc(NC(=O)c4ccc5c(c4)OCCO5)cc3)CC2)cc1	13	-2	-11	15	47	27
O=C(NC(=S)Nc1ccccc1N1CCCCC1)c1ccco1	-6	-8	-5	-12	0	28
